Results as given in PubChem BioAssay (NCATS).
Inconclusive results are not listed. Where a call stands in place of a potency, no number is given. Values without a mark were called inactive. The source made the active and inactive calls. Calls follow the shape of the dose curve; as a rule, active = well fitted curve in the direction sought with a large enough effect; inconclusive = small, poorly fitted or top-dose-only effect, or another doubt; inactive = no such curve, though single readings can be large; an effect the other way counts as inactive or inconclusive.

Legend:
[1] = target: Cellular tumor antigen p53 (Homo sapiens) (UniProt P04637); assay: Primary qHTS for small molecule compounds that upregulate eGFP-tagged delta133p53alpha (in N-terminal) cells. (AID 2060322); conditions: NCI-H358 eGFP-delta133p53alpha fluorescence, 24 h; activation: active compounds read high; also: nearly all actives have a fitted effect of over 75% in size; also: potency is read from the fitted curve at half-maximal effect; as to activation: series mostly up to about 56 µM
Method in brief: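 NCI-H358 cells pre-induced 24 h with 10 ng/ml doxycycline to express N-terminal eGFP-delta133p53alpha, then dosed 24 h at 37C without doxycycline; fixed, Hoechst-stained, GFP intensity by laser scanning cytometry, normalized to DMSO (0%) and 57.5 uM 5-azacytidine (100%).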

[2] = target: Aldehyde dehydrogenase, mitochondrial (Homo sapiens) (UniProt P05091); assay: qHTS for Inhibitors of the Aldehyde Dehydrogenase Family (ALDH2) Primary screen (AID 2061308); also: nearly all actives have a fitted effect of over 55% in size
[3] = target: Retinaldehyde dehydrogenase 3 (Homo sapiens) (UniProt P47895); assay: qHTS for Inhibitors of the Aldehyde Dehydrogenase Family (ALDH1A3) Primary screen (AID 2061315)

Chain of Cellular tumor antigen p53 (Homo sapiens) (P04637 whole entry, looked up): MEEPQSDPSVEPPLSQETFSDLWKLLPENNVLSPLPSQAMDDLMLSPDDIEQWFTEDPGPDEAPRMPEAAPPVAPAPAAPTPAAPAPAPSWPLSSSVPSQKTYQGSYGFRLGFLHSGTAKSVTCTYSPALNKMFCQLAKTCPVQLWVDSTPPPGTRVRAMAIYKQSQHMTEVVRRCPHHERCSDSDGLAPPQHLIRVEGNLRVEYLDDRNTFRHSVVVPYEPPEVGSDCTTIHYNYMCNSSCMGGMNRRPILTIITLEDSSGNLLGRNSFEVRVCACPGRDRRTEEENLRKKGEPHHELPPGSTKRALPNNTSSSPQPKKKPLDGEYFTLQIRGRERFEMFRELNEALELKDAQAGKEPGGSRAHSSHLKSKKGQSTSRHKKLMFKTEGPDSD

Row | Structure (SMILES) | activation [1] | Potency [2] | Potency [3] | Potency [1]
1 | C=C1C(=O)OC2C=C(C)CC/C=C(\CO)CC(O)C12 (stereo unspecified) | 9.92% | inactive | inactive | –
2 | COC(=O)C(CC1(OC(=O)C(C)C)c2ccccc2N2C(=O)C(C)(C)N(O)C21)n1cnc2ccccc2c1=O (stereo unspecified) | 3.05% | inactive | inactive | –
3 | CC(=O)c1c(C)cc(O)cc1O[C@@H]1O[C@H](CO)[C@@H](O)[C@H](O)[C@H]1O | -17.6% | inactive | inactive | –
4 | NCCOCCOCCNC(=O)Cc1ccc(Nc2nc(NCc3ccc(F)cc3)nc(NCC3CCCCC3)n2)cc1 | 2.33% | inactive | inactive | –
5 | C=C[C@@]1(C)CCC2=C([C@H]1OC(C)=O)[C@H](OC(C)=O)CC1[C@](C)(C(=O)OC)CC[C@H](OC(C)=O)[C@]21C (stereo partly specified) | 15.2% | inactive | inactive | –
6 | CC(C)(C)c1ccc(S(=O)(=O)Nc2ccc(Cl)cc2C(=O)c2cc[n+]([O-])cc2)cc1 | -16.3% | inactive | inactive | –
7 | CN(CC1COCCO1)S(=O)(=O)Nc1ccc2ccc3ncc(-c4cnn(C)c4)cc3c(=O)c2c1 (stereo unspecified) | 0.893% | inactive | inactive | –
8 | COc1ccc2c(c1)OC[C@]1(O)c3cc4c(cc3O[C@H]21)OCO4 | -2.68% | inactive | inactive | –
9 | CCCCCCc1cccc(NC(=O)[C@H](N)CCP(=O)(O)O)c1 | 1% | inactive | inactive | –
10 | CC(CC12CCCN1C(=O)C1CCCN1C2=O)OC(N)=O (stereo unspecified) | -18.3% | inactive | inactive | –
11 | CC1=C[C@H](O)[C@H]2C(C)(C)CCC[C@]2(C)[C@@]1(O)CO | -2.68% | inactive | inactive | –
12 | COc1ccc(/C=C/C(=O)O[C@@H]2[C@@H](O)[C@H](C)O[C@@H](OC3C4C=COC(O[C@@H]5O[C@H](CO)[C@@H](O)[C@H](O)[C@H]5O)C4C4(CO)OC34)[C@@H]2O)cc1OC (stereo partly specified) | -13% | inactive | inactive | –
13 | C=C1C(=O)OC2/C=C(\C)CC/C=C(\C=O)C(OC)C(OC(=O)C(C)CC)C12 (stereo unspecified) | – | inactive | inactive | 16.6 µM (active)
14 | COc1cc(C/C(=C/NC(C)=O)N(CC(=O)Cc2ccccc2)C(C)=O)cc2c1OCO2 | -26% | inactive | inactive | –
15 | CC1(C)CC[C@]2(C(=O)O)CC[C@]3(C)C(=CCC4[C@@]5(C)C[C@@H](O)[C@H](O)C(CO)(CO)C5CC[C@]43C)C2[C@@H]1O (stereo partly specified) | -9.16% | inactive | inactive | –
16 | COc1ccccc1-c1c[nH]c2ncc(-c3cncc(C(=O)N(C)C)c3)cc12 | – | inactive | inactive | 21.3 µM (active)
17 | C=C(C)C1Cc2c(ccc3c2OCC(c2ccc(O)cc2O)C3)O1 (stereo unspecified) | 32.1% | inactive | inactive | –
18 | C/C(=C\CCC(C)(C)O)CCO[C@@H]1O[C@H](CO[C@@H]2O[C@@H](C)[C@H](O)[C@@H](O)[C@H]2O)[C@@H](O)[C@H](O)[C@H]1O | 0% | inactive | inactive | –
19 | O=C(CSc1nc2ccccc2c(=O)n1-c1ccccc1)Nc1ccc2c(c1)CCC2 | 5.67% | inactive | inactive | –
20 | C=C1CC/C=C(/CO)C(=O)C[C@@H]2[C@@H]1C[C@@]2(C)COC(C)=O | 11.5% | inactive | inactive | –
21 | CC(C)(C)c1ccc(C(=O)Nc2cc(Cl)c(Br)cc2C(=O)O)cc1 | -3.67% | inactive | inactive | –
22 | Cc1ccc(Nc2nnc(-c3ccc([N+](=O)[O-])cc3)o2)cc1Cl | 9.82% | inactive | inactive | –
23 | C/C(=C\CCC(C)C1=CCC2(C)OC3=C(CC12)C(=O)C(O)CC3)CO (stereo unspecified) | 25.2% | inactive | inactive | –
24 | CCn1cc(NC(=S)Nc2cc(Cl)ccc2OC)c(C(N)=O)n1 | -5% | inactive | inactive | –
25 | COc1cc(C(=O)OC[C@@]2(O)CO[C@@H](O[C@H]3[C@H](Oc4ccc(C(=O)O)cc4OC)O[C@H](CO)[C@@H](O)[C@@H]3O)[C@@H]2O)ccc1O | -13.7% | inactive | inactive | –
26 | CO[C@@H]1[C@H](O)CCC2(CO2)[C@H]1[C@@]1(C)O[C@@H]1CC=C(C)C (stereo partly specified) | 0.763% | inactive | inactive | –
27 | C/C=C1/C[N+](C)([O-])C2Cc3c([nH]c4ccccc34)C(=O)CC1C2C(=O)OC (stereo unspecified) | -9.82% | inactive | inactive | –
